PNC assembly inh: perinucleolar compartment assembly inhibition; PC3M PTB-GFP, PNC prevalence imaging, 16 h; stronger effect = lower value; activity change (PNC), negative = inhibition, % at 10 µM; 3.1% of 140,000 active; AID 2417;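 active = readout at or below -70, meaning at least 70% loss of cells showing the perinucleolar compartment, a nuclear body marking cancer cells; inconclusive = readout between -30 and a set limit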;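 note: plate controls were DMSO wells for no effect and camptothecin positive control wells for full effect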
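Read-out is percentage of cells bearing a perinucleolar compartment, from automated 20x imaging of fixed, Hoechst-stained PC3M PTB-GFP cells. Cells were seeded 4 h, then exposed 16 h to compound (23 nl of library stock) in duplicate plates.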
ALDH1A1 block: ALDH1A1 (human) enzyme inhibition; Purified ALDH1A1, NADH fluorescence, propionaldehyde substrate; P00352; Potency, µM (top dose mostly 75.3 µM), for inactives: at the top dose activity, negative = inhibition, actives largely listed as inhibitors; AID 1030; 7.3% of 220,000 active;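 note: potency is the fitted concentration of half-maximal effect; plate controls were no enzyme wells and a reference inhibitor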
Target sequence (P00352 whole entry, looked up): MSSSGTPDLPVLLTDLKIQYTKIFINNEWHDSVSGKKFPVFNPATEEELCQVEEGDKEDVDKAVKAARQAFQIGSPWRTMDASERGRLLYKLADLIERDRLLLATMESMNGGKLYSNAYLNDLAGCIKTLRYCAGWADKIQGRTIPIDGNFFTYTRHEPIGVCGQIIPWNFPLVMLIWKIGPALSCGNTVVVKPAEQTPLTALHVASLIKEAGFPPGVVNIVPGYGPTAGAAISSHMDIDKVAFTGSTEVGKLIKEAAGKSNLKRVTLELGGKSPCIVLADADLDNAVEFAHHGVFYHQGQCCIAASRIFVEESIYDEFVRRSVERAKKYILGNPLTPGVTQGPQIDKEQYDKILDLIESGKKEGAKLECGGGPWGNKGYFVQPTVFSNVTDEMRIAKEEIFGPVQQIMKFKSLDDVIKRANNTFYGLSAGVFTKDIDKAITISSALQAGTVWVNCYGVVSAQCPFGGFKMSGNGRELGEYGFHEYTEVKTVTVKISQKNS
LMNA splice mod: changes lamin A minigene splicing in HeLa cells. Potency, µM (highest dose often 46.1 µM), for inactives: at the highest dose ratio change, negative = inhibition, actives largely listed as inhibitors. 0.01% of 200,000 active. HeLa LMNA splicing GFP/RFP minigene ratio, 48 h; active = well fitted inhibition curve with a large enough effect in the signal ratio, with a control signal flat, not every such curve was filed as active; inconclusive = small, poorly fitted or top-dose-only effect, or effect the other way, or a change in a side signal; the % refers to the signal ratio; note: potency is the fitted concentration of half-maximal effect
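Read-out is the ratio of GFP to DsRed2 object intensity, acquired by 488 nm laser-scanning cytometry on HeLa lamin A-EGFP minigene reporter cells. Compound incubation 48 hrs at 37 °C in Opti-MEM with 2% FBS; DMSO 0.5% final.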
Luc counter: blocks Kinase-Glo luciferase, a counter-screen artifact. AID 1379. Kinase-Glo luciferase, ATP luminescence, 8 min. Potency, µM (series often up to 38.3 µM), for the others: at the highest dose activity change, negative = inhibition, actives largely listed as inhibitors. Q27757. 0.28% of 200,000 active; active = well fitted inhibition curve with a large enough effect; inconclusive = small, poorly fitted or top-dose-only effect; note: potency is the fitted concentration of half-maximal effect; nearly all actives have a fitted effect of over 60% in size
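Inhibition of Kinase-Glo luciferase light generation was assessed at 10 uM ATP in pH 7.2 imidazole buffer, with luminescence measured after eight minutes at ambient temperature.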
HPGD block: blocks human HPGD enzyme activity. P15428. purified HPGD, NADH fluorescence kinetic, PGE2 substrate. Potency, µM, for inactives: at the highest dose activity change, negative = inhibition, actives largely listed as inhibitors. 4.3% of 150,000 active. AID 894; note: potency is the fitted concentration of half-maximal effect
Target sequence (P15428 whole entry, looked up): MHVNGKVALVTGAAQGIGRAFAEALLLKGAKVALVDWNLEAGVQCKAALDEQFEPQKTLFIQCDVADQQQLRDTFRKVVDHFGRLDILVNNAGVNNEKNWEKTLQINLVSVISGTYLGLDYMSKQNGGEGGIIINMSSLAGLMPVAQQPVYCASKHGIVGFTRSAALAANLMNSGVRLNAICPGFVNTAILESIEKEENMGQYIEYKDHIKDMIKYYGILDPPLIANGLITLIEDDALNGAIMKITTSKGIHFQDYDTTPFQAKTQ
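NADH formation kinetics: reaction with 30 uM PGE2 and 1 mM NAD+ (final), 20 nM enzyme, Tris-HCl pH 8 with Tween 20, after 15 min compound preincubation at room temperature. Fluorescence change, last versus first of five reads.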
* = called active by the depositor; u = inconclusive; x = not tested or not shown; [ ] = another dose, or the depositor's remark. Shown are actives, neighbours in structure and some others; about 10% of the full set was active somewhere. Unless noted, calls come from the whole dose curve; as a rule, active = well fitted inhibition curve with a large enough effect (not every such curve was filed as active); inconclusive = small, poorly fitted or top-dose-only effect, or another doubt; inactive = no such curve, though single readings can be large or run the other way. Unless noted, % is set by controls: 0 for no effect and ±100 for the full control effect.

SMILES | PNC assembly inh | ALDH1A1 block | LMNA splice mod | Luc counter | HPGD block
CCCC[C@H]1C[C@@H]1[C@@H]1N(C(C)=O)[C@H](c2cccc(OC)c2)CC12CC2 | x | -9% | x | 2% | -10%
CN(C(=O)Nc1cn(C)c(=O)c2ccccc12)c1ccccc1 | x | x | 15%[46 µM] | x | x
O=C(Oc1ccc(N(Cc2cccs2)C2=NS(=O)(=O)c3ccccc32)cc1)c1ccco1 | u | 28µM* | -7% | 4% | -23%
N#CCSc1nnc(Nc2ccccc2)s1 | 20 | u | 0% | -7% | 28µM*
Cc1ccc(Cc2c[nH]c(=S)s2)cc1 | x | 8.9µM* | x | -1% | x
CC(C)(C)C1CCC(=NNC(=O)CC(=O)NCc2ccccc2)CC1 (stereo not given) | 3 | -7% | -3% | 2% | -10%
Cc1nc2sc3c(c2c(=O)o1)CCC3 | -4 | 25µM* | 12% | -4% | 20µM*
O=C1C[C@@H](O)[C@@H](O)[C@H]2[C@@H]3C(=O)N(c4cccc(Oc5ccccc5)c4)C(=O)[C@@H]3CC[C@H]12 | x | 12%[13.5 µM] | x | x | x
CCOC(=O)c1sc(NC(=O)COC(=O)CNC(=O)c2ccco2)c(C(=O)OCC)c1C | u | 28µM* | u | 2% | -26%
Cc1onc(-c2c(F)cccc2Cl)c1C(=O)O/N=C(\N)c1ccc([N+](=O)[O-])o1 | x | 7.9µM* | x | x | x
Nc1nnc(SCC(=O)NC2CCCCC2)s1 | 24 | -2% | -14% | 3% | -3%
CC(=C\C(=O)O)/C(=C/c1ccc(C)o1)C(=O)O | -2 | 22µM* | -3% | 8% | -19%
COc1ccc(Br)cc1CN(C)CC(=O)Nc1cccc(S(N)(=O)=O)c1 | x | 2% | -16%[46 µM] | 3% | x
CC(C)CC1=NN2C(=N)/C(=C\c3coc4ccccc4c3=O)C(=O)N=C2S1 | x | 11µM* | x | 0% | x
CON(C)C(=O)c1nnc2c(n1)[nH]c1ccccc12 | x | -5%[13.5 µM] | x | x | x
COc1cc(/C=C2\SC(=O)N(CC(=O)Nc3cccc(C)c3)C2=O)cc([N+](=O)[O-])c1O | x | 22µM* | x | -4% | x
Cn1c(=O)c2[nH]c(=O)cnc2n(C)c1=S | x | 20µM* | 0%[46 µM] | 2% | x
O=C(Oc1ccc2ccccc2c1Br)N1CCCCCC1 | u | -3% | u | -12% | 32µM*
Cc1ccc(C(=O)c2ccc([N+](=O)[O-])cc2)cc1 | 45 | -7% | 28% | -2% | -12%
COc1c(Br)cc2c(C)c(C(=O)O)oc2c1Br | 25 | u | u | 5% | 14µM*
CN1CCN(c2ccncc2S(=O)(=O)N2CCN(C)CC2)CC1 | x | 13%[13.5 µM] | x | 1%[7.66 µM] | -5%
O=C(CNS(=O)(=O)/C=C/c1ccccc1)OCC(=O)N1CCC(Cc2ccccc2)CC1 | -107* | u | -2% | 0% | -3%
O=C(c1cccc(F)c1)N1CCC2(CCCN(Cc3nccs3)C2)CC1 | x | 1% | x | -3% | -5%
C/C(=N\NC(=O)c1ccccn1)c1ccc(C(=O)O)s1 | x | 10µM* | x | 14µM* | x
CC(=O)NC(=S)Nc1ccc([N+](=O)[O-])cc1C | x | -15% | 4%[46 µM] | 1% | x
SMILES | PNC assembly inh | ALDH1A1 block | LMNA splice mod | Luc counter | HPGD block
COc1ccc(-n2c(=O)c(CCc3ccccc3)nc3cnc(N4CCN(C)CC4)nc32)cc1 | x | -11% | 3% | x | x
CCCCNc1nc(C)nc2c1nc(-c1ccccc1)n2CC1CCN(C)CC1 | x | u | x | 0% | u
Cc1sc2nc(CSCC(=O)Nc3ccc(OC(F)F)cc3)[nH]c(=O)c2c1C | x | 40µM* | x | 2% | x
CC1CCN(Cc2c(C#N)c3ccccc3n2C)CC1 | 50 | 32µM* | 2% | -2% | -2%
C=CCOC(=O)C1=C[C@@H](c2csc3ccccc23)C[C@@H](OCc2ccc(CO)cc2)O1 | x | 25µM* | x | x | x
CCOC(=O)C1CCN(C(=O)Nc2ccc(NC(=O)C3CCN(C(=O)OCC)CC3)cc2)CC1 | 21 | -2% | 4% | 1% | -5%
CC1=C(C)C(=O)C(CCCCC#CCCCC#CCO)=C(C)C1=O | 22 | 14µM* | u | -2% | u
O=C(C[n+]1ccc(C(=O)NCc2ccccc2)cc1)c1ccc2c(c1)OCCO2 | x | 3.5µM* | x | -1% | x
COCC(=O)N1CCC2(CCCN(Cc3nccs3)C2)CC1 | x | 15% | x | -5% | 0%
O=C(CCN1C(=O)C2C3C=CC(C3)C2C1=O)N1CCN(c2ccccc2Cl)CC1 (stereo not given) | u | 2µM* | 8% | -3% | -7%
CCOC(=O)c1cnc(SCc2nc(N)nc(Nc3ccc(F)cc3)n2)nc1N | u | 1% | u | -2% | -9%
COc1ccccc1CNC(=O)/C=C/c1ccc(Br)o1 | x | 13µM* | x | -1% | x
O=C(NC1CCCCC1)C(c1cccs1)N(Cc1cccs1)C(=O)c1ccco1 (stereo not given) | -9 | u | 8% | 4% | -12%
N/C(=N\OC(=O)c1ccco1)c1ccccc1 | -29 | 4% | -13% | u | -29%
Nc1cccc(-c2nc3ccccc3[nH]2)c1 | 74 | u | 3% | -14% | u
O=c1cc(CN2CCN(C/C=C/c3ccccc3)CC2)c2cc(O)ccc2o1 | u | 32µM* | u | -1% | -15%
CCCCCCCC1=Cc2ccccc2C(C(C(=O)OC)C(=O)OC)N1C(=O)OC (stereo not given) | x | 14%[13.5 µM] | u | -6%[7.66 µM] | -10%
COc1ccccc1-c1nnc(SCC(=O)NC2CCCCC2)o1 | 40 | 7% | u | 6% | -18%
O=C(NNc1ccccc1[N+](=O)[O-])Nc1ccc(Cl)c(Cl)c1 | 21 | u | u | 2% | -19%
Cc1ccc2cc(C(c3nnnn3CC3CCCO3)N3CCc4ccccc4C3)c(=O)[nH]c2c1 (stereo not given) | 23 | 18µM* | 8% | 1% | u
COC(=O)c1cccc(NC(=O)CCc2cc(OC)c(OC)c(OC)c2)c1 | u | -2% | u | -3% | -14%
O=c1[nH]c2ccc(Br)cc2c(-c2ccccc2)c1CN1CCOCC1 | -90* | u | u | 15% | -13%
COc1ccc(OCC(=O)NC2CC(=O)N(c3cccc(OC)c3)C2)cc1 (stereo not given) | x | x | -2%[46 µM] | x | x
Cc1ccc2[nH]c(=O)c(CN(Cc3cccs3)Cc3nnnn3CC3CCCO3)cc2c1 (stereo not given) | -18 | 20µM* | 4% | 1% | -12%
Cc1onc(-c2c(F)cccc2Cl)c1C(=O)NCCO | x | -2% | 7%[46 µM] | -3% | x
C/C(C[n+]1ccccc1)=N\N=C(N)N | x | 2%[13.5 µM] | x | -6%[7.66 µM] | -11%
COc1ccc(NC(=O)CN2CCC(C)CC2)c([N+](=O)[O-])c1 | 19 | u | -15% | -2% | -9%
COc1ccc(OC)c(NC(=O)C2CCC(CNc3c(N4CCC(C)CC4)c(=O)c3=O)CC2)c1 (stereo not given) | -11 | 2% | u | 1% | 25µM*
COC(=O)c1c(NC(=O)/C=C/C(=O)O)sc(C)c1-c1ccc(C)c(C)c1 | u | u | u | 0% | -11%

Source: PubChem BioAssay (National Center for Advancing Translational Sciences (NCATS))
